Measurements taken from PubChem BioAssay (NCATS).
Several values for one entry are separate records, joined by “and”; a condition that tells them apart may be missing. Equal entries are not always repeated. Results filed as inconclusive are left out. Activity calls are given as the source filed them. Unless noted, calls come from the whole dose curve; as a rule, active = well fitted curve in the direction sought with a large enough effect; inconclusive = small, poorly fitted or top-dose-only effect, or another doubt; inactive = no such curve, though single readings can be large; an effect the other way counts as inactive or inconclusive.

Columns and labels:
[1] = molecular target: Tyrosine-protein kinase Yes (Homo sapiens) (UniProt P07947); test: qHTS for small molecule inhibitors of Yes1 kinase: Primary Screen (AID 686947);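 note: plate controls were DMSO with enzyme for no effect and no-enzyme DMSO wells for full effect; nearly all actives have a fitted effect of over 60% in size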
Summary of the method: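 Yes1 (4 nM) preincubated 20 min with compound, then 60 min room-temperature reaction with 0.1 mM ATP and 0.3 mg/mL poly(E4Y) in pH 7.5 Tris, 10 mM MgCl2. ADP measured by ADP-Glo luminescence, normalised to enzyme/no-enzyme controls.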

[2] = qHTS for small molecule inhibitors of Yes1 kinase: Counter Assay (AID 686950);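 note: no kinase present so only ADP-Glo detection of a fixed ADP amount is tested; luminescence from ADP-Glo reporting ADP in a fixed ATP and ADP mixture; 0% = DMSO wells with ATP plus ADP and -100% = ATP-only wells without ADP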
Summary of the method: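 Luminescence read-out from ADP-Glo quantifies a fixed ADP amount (0.02 mM ADP with 0.08 mM ATP) after 60 min at room temperature; signal is normalized between DMSO wells with ATP/ADP and with 0.1 mM ATP alone.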

[3] = molecular target: Arylsulfatase A (Homo sapiens) (UniProt P15289); test: qHTS screen for enhancers of Arylsulfatase A (ASA1): LOPAC Validation Assay (AID 720538); note: 0% is about no effect
Summary of the method: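 Enhancer assay in patient-derived MLD fibroblasts carrying ASA-I179S: 48 h compound exposure at 37 C, then 14 h room-temperature pNCS turnover (0.5 mM final) in lysis buffer. Read by fluorescence at 525/598 nm after NaOH stop.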

[4] = qHTS for compounds that reverse cellular toxicity of Amyloid beta (A-beta) peptide in yeast: LOPAC Validation Assay (AID 720559);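 note: plate controls were DMSO for no effect and equimolar ferric chloride plus clioquinol rescue for full effect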
Summary of the method: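 Rescue of A-beta toxicity was scored as yeast growth by 600 nm absorbance after 48 hr at 30 C with compound. Normalization used DMSO (negative) and equimolar ferric chloride plus clioquinol (positive).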

[5] = qHTS for Activators of Parkin Expression: LOPAC Validation Assay (NLuc Reporter) (AID 720572;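 note: 0% = DMSO and 100% = positive control compound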)
Summary of the method: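 Parkin promoter-driven FLuc/NLuc neuronal reporter cells; 24 h plating, 7-pt dose response, 24 h at 37 C/5% CO2; FLuc then NanoLuc reagent, 10 min each, luminescence; DMSO/positive control normalized.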

[6] = qHTS for Activators of Parkin Expression: LOPAC Validation Assay (FLuc Reporter) (AID 720573;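 note: 0% = DMSO and 100% = positive control compounds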)
Summary of the method: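 FLuc signal from Parkin-promoter coincidence reporter neuronal cells, normalized to DMSO and positive control (100%). Cells (1,500/well) pre-incubated 24 h, then exposed to LOPAC compounds in 7-point dose response for 24 h at 37 C, 5% CO2.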

[7] = molecular target: T1, Hexokinase-4 (Homo sapiens) + Glucokinase regulatory protein (Homo sapiens) (UniProt P35557+Q14397); test: qHTS assay for inhibitors of recombinant human GCK-GKRP interaction: Diaphorase-coupled assay (AID 743205)
Summary of the method: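 A kinetic fluorescence read (Ex 525/Em 590 nm, every minute for 30 minutes) tracked resorufin from a G6PDH-diaphorase coupled GCK reaction. It contained 10 nM GST-GCK, 10 nM FLAG-GKRP, 5 mM glucose, 0.4 mM ATP in Hepes pH 7.6. Normalized to with/without-enzyme DMSO controls.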

[8] = molecular target: T1, Hexokinase-4 (Homo sapiens) + Glucokinase regulatory protein (Homo sapiens); test: qHTS assay for inhibitors of recombinant human GCK-GKRP interaction: ADP-Glo assay (AID 743206);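 note: plate controls were DMSO plus enzyme for no effect and no enzyme for full effect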
Summary of the method: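 GST-GCK and FLAG-GKRP (15 nM each in the dispensed mix, with 2 uM S6P) react with 0.4 mM ATP and 5 mM glucose (final) in Hepes pH 7.6 for 60 min at room temperature. ADP is measured by ADP-Glo luminescence.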

[9] = molecular target: T1, Hexokinase-4 (Homo sapiens) + Glucokinase regulatory protein (Homo sapiens); test: qHTS assay for inhibitors of recombinant human GCK-GKRP interaction: HTRF assay (AID 743207);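 note: 0% = DMSO with GCK present and -100% = DMSO wells lacking GCK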
Summary of the method: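 After 60 min equilibration at room temperature with anti-FLAG XL665 and anti-GST antibodies, FRET ratio (665/615 nm, excitation 320 nm) was read. Proteins: GST-GCK and FLAG-GKRP, each 5 nM, plus 2 uM S6P, pH 7.1 buffer; GCK-free wells define minimum signal.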

[10] = qHTS profiling for inhibitors of Plasmodium falciparum (3D7) proliferation (AID 743322; call rule not given here;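 note: infected erythrocytes exposed to compound for 72 h before lysis; 100% = DMSO vehicle wells and 0% = 0.29 µM artemisinin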); conditions: P. falciparum 3D7 proliferation; at 28.7 µM (top of the series)
Summary of the method: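 Erythrocytes infected with P. falciparum (0.3% parasitemia, 2.5% hematocrit) incubated with compounds 72 h at 37 C, 5% CO2. Lysis with saponin/Triton buffer containing SYBR Green I, overnight at room temperature in the dark; DNA fluorescence (485/535 nm) normalised to 0.29 uM artemisinin and DMSO.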

[11] = qHTS assay for environmental chemicals that activate the Aryl hydrocarbon Receptor (AhR) signaling pathway (AID 651777); conditions: 1A2-DRE human hepatoma cells, luciferase, 24 h; activation: stronger effect = higher value; note: % of control where 0% means no effect; nearly all actives have a fitted effect of over 15% in size
Summary of the method: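 Stable CYP1A2 promoter/DRE-luciferase human hepatoma line treated 24 hr; One-Glo luminescence, 30 min RT.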

[12] = molecular target: Peroxisome proliferator-activated receptor alpha (Homo sapiens) (UniProt Q07869); test: qHTS assay for small molecule agonists of the peroxisome proliferator-activated receptor alpha (PPARalpha) signaling pathway (AID 651778); conditions: PathHunter PPARalpha complementation, chemiluminescence, 6 h; max response: stronger effect = higher value; note: % of control where 0% means no effect
Summary of the method: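 Chemiluminescence from complemented enzyme reported PPARalpha activation in cells after 6 hr of compound treatment at 37 C. The detection reagent was incubated for 60 min at room temperature, and compounds were scored as agonists.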

[13] = qHTS assay for small molecule agonists of the antioxidant response element (ARE) signaling pathway measured by Nrf2-dependant transcriptional activity - cell viability counter screen (AID 720653; active = well fitted curve in the direction sought with a large enough effect in the repeat runs; an effect the other way counts as inactive or inconclusive; note: % is set by controls: 0 for no effect and ±100 for the full control effect); conditions: ARE-bla HepG2 viability, CellTiter-Glo ATP luminescence, 16 h; stronger effect = lower value
Summary of the method: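 Cytotoxicity counter screen: intracellular ATP quantified by CellTiter-Glo luminescence in the same ARE-bla HepG2 plates, after 16 h compound exposure and a 2 h beta-lactamase substrate step.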

[14] = qHTS Assay for Identifying Gametocytocidal Compounds (AID 743244);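 note: % is set by controls: 0 for no effect and ±100 for the full control effect; actives lower the fluorescent signal which means gametocytes are killed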; conditions: P. falciparum 3D7 stage III-V gametocytes, alamarBlue, 72 h; max response: stronger effect = lower value
Summary of the method: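 Compounds are pinned into medium, gametocytes (stage III–V, 3D7, 20,000 cells/well) added, and plates held 72 h at 37 °C in 5% CO2. AlamarBlue follows for 24 h before fluorescence reading.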

[15] = qHTS assay for cell viability of HEK293 cells (AID 743288); conditions: ATP luminescence (CellTiter-Glo), 18 h; max response: stronger effect = lower value; note: nearly all actives have a fitted effect of over 50% in size; note: potency is the fitted concentration of half-maximal effect; for max response: % is set by controls: 0 for no effect and ±100 for the full control effect
Summary of the method: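 Total intracellular ATP, measured with a luciferase-coupled reagent, indicates the number of viable HEK293 cells. Exposure to test chemicals lasts 18 h at 37 C in 1,536-well format at 2,000 cells/well.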

[16] = qHTS assay for cell viability of the p53RE-bla HCT-116 cell line (AID 743292); note: % is set by controls: 0 for no effect and ±100 for the full control effect; nearly all actives have a fitted effect of over 55% in size
Summary of the method: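 Readout: CellTiter-Glo luminescence after 30 min RT. Treatment: compounds in DMSO, 16 h, 37 C. Cells: CellSensor p53RE-bla HCT-116, 4,000/well, preincubated 5 h.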

[17] = qHTS assay to identify small molecules that stimulate interleukin-8 (IL-8) secretion (AID 651758; active = well fitted activation curve with a large enough effect in the signal ratio; the % refers to the signal ratio; note: potency is the fitted concentration of half-maximal effect)
Summary of the method: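 Secreted IL-8 measured by TR-FRET sandwich (cryptate and XL665 antibodies) from THP-1 cells exposed to compound overnight (16 hrs, 37 C).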

[18] = molecular target: Nuclear receptor ROR-gamma (Homo sapiens) (UniProt P51449); test: qHTS assay for small molecule antagonists of the retinoid-related orphan receptor gamma (ROR-gamma) signaling pathway (AID 651802); note: nearly all actives have a fitted effect of over 60% in size; note: potency is the fitted concentration of half-maximal effect
Summary of the method: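 CHO cells with TET-inducible ROR-gamma and RORE-luciferase reporter, dosed then doxycycline-induced. After 16 h at 37C, One-Glo luminescence read; decreased signal indicates antagonism.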

[19] = qHTS assay for small molecule antagonists of the retinoid-related orphan receptor gamma (ROR-gamma) signaling pathway - cell viability counter screen (AID 720652; active = well fitted curve in the direction sought with a large enough effect in the repeat runs; an effect the other way counts as inactive or inconclusive;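 note: compound exposure lasted 16 hr before ATP read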; note: potency is the fitted concentration of half-maximal effect)
Summary of the method: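 CHO cells carrying TET-inducible ROR and RORE-luciferase reporter, plated 5 hr, then dosed with compound plus doxycycline. After 16 hr at 37 C, viability read as intracellular ATP by CellTiter-Glo luminescence.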

[20] = qHTS assay for small molecule agonists of the antioxidant response element (ARE) signaling pathway measured by Nrf2-dependant transcriptional activity (AID 720636; active = well fitted curve in the direction sought with a large enough effect in the repeat runs; an effect the other way counts as inactive or inconclusive;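 note: HepG2 cells with an ARE-driven luciferase reporter; % of control where 0% means no effect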)
Summary of the method: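 Reporter gene assay, HepG2 ARE-luc: 16 hr compound, 37 C, 5% CO2; read-out luciferase luminescence.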

Sequence of Peroxisome proliferator-activated receptor alpha (Homo sapiens) (Q07869 whole entry, looked up): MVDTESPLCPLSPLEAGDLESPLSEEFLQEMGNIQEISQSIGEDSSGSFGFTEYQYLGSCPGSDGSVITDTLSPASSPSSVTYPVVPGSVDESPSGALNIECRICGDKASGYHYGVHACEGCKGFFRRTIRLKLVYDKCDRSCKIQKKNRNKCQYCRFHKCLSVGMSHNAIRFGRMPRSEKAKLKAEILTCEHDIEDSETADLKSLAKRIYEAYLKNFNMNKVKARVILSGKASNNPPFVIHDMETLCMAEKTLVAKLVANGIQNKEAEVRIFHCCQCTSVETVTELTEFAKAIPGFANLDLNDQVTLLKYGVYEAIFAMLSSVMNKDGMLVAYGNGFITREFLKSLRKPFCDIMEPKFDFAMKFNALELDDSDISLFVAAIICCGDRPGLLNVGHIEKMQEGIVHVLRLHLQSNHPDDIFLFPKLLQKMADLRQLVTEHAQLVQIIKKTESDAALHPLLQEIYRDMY
T1 sequence (P35557 whole entry, looked up): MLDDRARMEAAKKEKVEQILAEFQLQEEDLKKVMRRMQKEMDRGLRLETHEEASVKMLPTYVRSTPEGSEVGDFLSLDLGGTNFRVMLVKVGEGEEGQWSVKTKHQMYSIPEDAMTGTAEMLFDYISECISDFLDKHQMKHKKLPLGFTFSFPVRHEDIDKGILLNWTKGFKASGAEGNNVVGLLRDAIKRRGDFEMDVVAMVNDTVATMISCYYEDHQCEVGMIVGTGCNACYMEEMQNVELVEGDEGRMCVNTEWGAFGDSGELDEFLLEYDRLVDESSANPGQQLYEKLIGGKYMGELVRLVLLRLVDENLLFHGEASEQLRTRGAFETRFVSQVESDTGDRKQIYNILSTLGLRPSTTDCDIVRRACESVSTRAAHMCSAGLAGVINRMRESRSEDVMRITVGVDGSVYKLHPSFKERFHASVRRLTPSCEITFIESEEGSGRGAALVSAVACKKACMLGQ
T1 sequence (Q14397 whole entry, looked up): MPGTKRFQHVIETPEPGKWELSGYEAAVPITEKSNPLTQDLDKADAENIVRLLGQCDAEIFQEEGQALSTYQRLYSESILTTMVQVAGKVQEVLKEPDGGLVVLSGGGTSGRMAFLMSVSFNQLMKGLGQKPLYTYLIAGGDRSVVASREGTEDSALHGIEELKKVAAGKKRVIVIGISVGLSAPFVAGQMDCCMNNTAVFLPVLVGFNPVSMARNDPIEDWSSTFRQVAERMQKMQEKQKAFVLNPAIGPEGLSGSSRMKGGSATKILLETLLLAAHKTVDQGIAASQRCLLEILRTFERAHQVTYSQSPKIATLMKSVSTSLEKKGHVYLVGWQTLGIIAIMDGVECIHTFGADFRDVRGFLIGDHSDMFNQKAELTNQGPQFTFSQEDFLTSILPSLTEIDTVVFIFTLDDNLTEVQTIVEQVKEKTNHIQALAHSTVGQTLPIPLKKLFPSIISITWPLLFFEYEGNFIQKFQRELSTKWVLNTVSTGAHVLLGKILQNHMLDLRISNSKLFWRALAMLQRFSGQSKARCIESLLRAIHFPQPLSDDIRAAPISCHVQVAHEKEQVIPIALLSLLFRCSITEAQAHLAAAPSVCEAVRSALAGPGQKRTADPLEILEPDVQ
Sequence of Arylsulfatase A (Homo sapiens) (P15289 whole entry, looked up): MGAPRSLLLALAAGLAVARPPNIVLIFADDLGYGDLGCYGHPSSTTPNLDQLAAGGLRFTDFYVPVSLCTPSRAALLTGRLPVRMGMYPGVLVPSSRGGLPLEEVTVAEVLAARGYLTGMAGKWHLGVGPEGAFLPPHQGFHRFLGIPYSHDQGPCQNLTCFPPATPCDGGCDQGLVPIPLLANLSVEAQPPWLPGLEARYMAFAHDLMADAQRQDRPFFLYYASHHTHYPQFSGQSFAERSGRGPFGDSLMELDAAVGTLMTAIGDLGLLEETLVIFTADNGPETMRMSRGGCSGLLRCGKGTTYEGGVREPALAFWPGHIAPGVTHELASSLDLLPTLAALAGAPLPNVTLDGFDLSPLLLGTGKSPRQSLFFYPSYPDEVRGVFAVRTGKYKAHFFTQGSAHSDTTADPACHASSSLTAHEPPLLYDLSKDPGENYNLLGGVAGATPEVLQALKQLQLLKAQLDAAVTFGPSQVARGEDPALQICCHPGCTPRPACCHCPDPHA
Sequence of Nuclear receptor ROR-gamma (Homo sapiens) (P51449 whole entry, looked up): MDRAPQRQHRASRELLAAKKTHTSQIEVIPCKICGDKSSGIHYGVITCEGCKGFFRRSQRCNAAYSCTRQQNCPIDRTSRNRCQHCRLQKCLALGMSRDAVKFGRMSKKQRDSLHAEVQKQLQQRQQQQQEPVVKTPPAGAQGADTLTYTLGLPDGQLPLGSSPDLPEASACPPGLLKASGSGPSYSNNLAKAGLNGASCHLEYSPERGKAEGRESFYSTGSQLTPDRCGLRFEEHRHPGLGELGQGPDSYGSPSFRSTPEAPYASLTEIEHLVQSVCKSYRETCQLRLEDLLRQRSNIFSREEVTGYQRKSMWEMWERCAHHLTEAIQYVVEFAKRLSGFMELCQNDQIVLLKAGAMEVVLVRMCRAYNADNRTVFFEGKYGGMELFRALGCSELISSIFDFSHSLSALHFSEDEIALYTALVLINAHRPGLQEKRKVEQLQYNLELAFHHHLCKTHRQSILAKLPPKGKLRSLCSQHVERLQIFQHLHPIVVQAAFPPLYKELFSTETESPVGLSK
Sequence of Tyrosine-protein kinase Yes (Homo sapiens) (P07947 whole entry, looked up): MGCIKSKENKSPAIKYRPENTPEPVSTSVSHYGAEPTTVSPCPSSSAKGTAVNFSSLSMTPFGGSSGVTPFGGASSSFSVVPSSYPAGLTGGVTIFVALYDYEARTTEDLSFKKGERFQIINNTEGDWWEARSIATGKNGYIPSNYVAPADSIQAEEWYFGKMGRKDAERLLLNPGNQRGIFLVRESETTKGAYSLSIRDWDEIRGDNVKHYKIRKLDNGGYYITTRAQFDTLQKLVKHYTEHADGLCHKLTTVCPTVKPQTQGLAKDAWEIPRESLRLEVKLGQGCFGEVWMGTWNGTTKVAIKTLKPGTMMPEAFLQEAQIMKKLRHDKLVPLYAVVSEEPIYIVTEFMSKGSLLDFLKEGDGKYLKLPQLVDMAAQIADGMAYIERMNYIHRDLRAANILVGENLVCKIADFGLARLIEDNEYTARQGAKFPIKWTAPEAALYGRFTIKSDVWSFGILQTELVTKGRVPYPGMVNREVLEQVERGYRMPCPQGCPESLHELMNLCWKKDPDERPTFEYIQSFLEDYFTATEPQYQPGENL

For O=C(O)c1nn(Cc2ccc(Cl)cc2Cl)c2ccccc12, the outcome [1] was “inactive”, the outcome [2] was “inactive” and the Potency [3] was “inactive”. The outcome [4] was “inactive”, the Potency [5] was “inactive” and the outcome [6] was “inactive”. The outcome [7] was “inactive”, the outcome [8] was “inactive” and the outcome [9] was “inactive”. The remaining parasite growth % (stronger effect = lower value) [10] was 86.6%.

In the case of CCOP(=S)(OCC)O/N=C(\C#N)c1ccccc1, the activation [11] is reported as 9.33% (inactive), the max response [12] is reported as -3.05% (inactive) and the max response [13] is reported as 4.22% (inactive). The max response [14] was -3.66% (inactive), the max response [15] was -1.29% (inactive) and the outcome [16] was “inactive”.

With O=C(CCl)c1ccc(Cl)cc1Cl the Potency [17] was 3.76 µM (active), the activation [11] was 0.547% (inactive) and the max response [12] was -0.884% (inactive). The Potency [18] was 7.5 µM (active), the Potency [19] was 21.1 µM (active) and the max response [14] was 14.5% (inactive) and 7.69% (inactive). For the same compound, the Potency [15] was 14.1 µM (active).

With COC(=O)C1=CCCN(C)C1 the Potency [3] was “inactive”, the outcome [4] was “inactive” and the Potency [5] was “inactive”. For the same compound, the outcome [6] was “inactive”, the outcome [7] was “inactive” and the outcome [8] was “inactive”. The outcome [9] was “inactive” and the max response [14] was 7.57% (inactive) and 6.37% (inactive).

For N#Cc1nn(-c2c(Cl)cc(C(F)(F)F)cc2Cl)c(N)c1S(=O)C(F)(F)F (stereo not drawn), the activation [11] was 2.36% (inactive), the max response [12] was -0.478% (inactive) and the Potency [20] was “inactive”. For the same compound, the max response [13] was -35.8% (inactive), the max response [14] was 6.82% (inactive) and the max response [15] was -24.4% (inactive). The outcome [16] was “inactive”.

For Cc1ccc(N=CN(C)C=Nc2ccc(C)cc2C)c(C)c1, the Potency [20] was “inactive”, the max response [13] was -11.3% (inactive) and the max response [14] was 9.43% (inactive). For the same compound, the max response [15] was -16.1% (inactive) and the outcome [16] was “inactive”.

In the case of COP(=O)(OC)OC=C(Cl)Cl, the Potency [17] is reported as 21.1 µM (active) and 66.8 µM (active), the activation [11] is reported as 2.56% (inactive) [middle of 4 runs] and the max response [12] is reported as -1.1% (inactive) [middle of 4 runs]. The Potency [18] was “inactive”, the Potency [20] was “inactive” and the Potency [19] was “inactive”. For the same compound, the max response [13] was -9.52% (inactive) [middle of 4 runs], the max response [14] was -6.93% (inactive) and the max response [15] was -9.07% (inactive) [middle of 4 runs]. The outcome [16] was “inactive”.
